From PubChem BioAssay AID1781 (National Center for Advancing Translational Sciences (NCATS), 2009)
Records with an inconclusive call do not appear. Activity calls are given as the source filed them. Calls follow the shape of the dose curve; as a rule, active = well fitted curve in the direction sought with a large enough effect; inconclusive = small, poorly fitted or top-dose-only effect, or effect the other way, or another doubt; inactive = no such curve, though single readings can be large or run the other way.

Biological target: Pyruvate kinase PKLR (Homo sapiens) (UniProt P30613)
Sequence (P30613 whole entry, looked up): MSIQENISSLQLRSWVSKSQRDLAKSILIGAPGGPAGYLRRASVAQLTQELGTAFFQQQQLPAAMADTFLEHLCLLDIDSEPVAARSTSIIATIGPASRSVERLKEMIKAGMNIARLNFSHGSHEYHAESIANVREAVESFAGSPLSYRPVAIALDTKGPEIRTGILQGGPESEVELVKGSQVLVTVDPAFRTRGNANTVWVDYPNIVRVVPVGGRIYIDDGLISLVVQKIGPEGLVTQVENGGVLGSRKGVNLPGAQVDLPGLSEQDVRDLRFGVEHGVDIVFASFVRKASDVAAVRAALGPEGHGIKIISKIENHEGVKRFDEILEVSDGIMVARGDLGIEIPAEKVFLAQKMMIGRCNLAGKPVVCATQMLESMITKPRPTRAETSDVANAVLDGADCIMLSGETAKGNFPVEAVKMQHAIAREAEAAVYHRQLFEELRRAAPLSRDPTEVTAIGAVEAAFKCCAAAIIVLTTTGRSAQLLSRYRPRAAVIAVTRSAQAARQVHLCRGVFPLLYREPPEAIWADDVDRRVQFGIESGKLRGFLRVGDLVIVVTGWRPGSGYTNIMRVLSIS
Assay: Confirmation Concentration-Response Assay for Activators of Human Liver Pyruvate Kinase
Conditions: purified hPK-L, Kinase-Glo ATP luminescence, 1 h; series mostly up to 57.5 µM
Source text: Confirmatory assay NIH Chemical Genomics Center [NCGC] Matthew G. Vander Heiden, M.D., Ph.D. [Harvard Medical School, 77 Avenue Louis Pasteur, Boston, MA 02115] NCGC Assay Overview: Human pyruvate kinase liver (hPK-L) enzyme was supplied as a highly purified (>95% pure) preparation from Harvard Medical School and assayed for its ability to generate ATP from ADP using phosphoenolpyruvate (PEP) as a substrate. ATP generation was detected in a coupled reaction by luciferase-mediated luminescence, an ATP-dependent process. Pyruvate kinase substrates, PEP and ADP, were present in the assay at Km and approximately 10-fold below Km respectively. The enzyme was assayed at an intermediate level of activity to screen for both inhibitors and activators.
NCGC Assay Protocol Summary for L-isoform: Three uL of substrate mix (at r.t.) in assay buffer (50 mM Imidazole pH7.2, 50 mM KCl, 7 mM MgCl2, 0.01% Tween 20, 0.05% BSA) was dispensed into white solid bottom 1,536 well microtiter plates so that the final concentrations of substrates in the assay were 0.1 mM ADP and 0.5 mM PEP. 23 nL of compound were delivered by a pin tool and 1 uL of enzyme mix (final concentration of 0.1 nM) in assay buffer (4 degree Celsius) was added. Plates were incubated at room temperature for 1 hour. Two uL of detection mix (Kinase-Glo, Promega; at 4 degree Celsius protected from light) was added and luminescence read by a ViewLux (Perkin Elmer) at 1 second exposure/plate. Data were normalized to the uninhibited (row 31). Additionally, a no enzyme and 5-fold enzyme control was dispensed in row 32, split equally between the two conditions.

outcome, inactive:
Cc1cc2c(s1)c1cnn(Cc3ccccc3)c(=O)c1n2C
O=S(=O)(NCCCCCCNS(=O)(=O)c1c(F)cccc1F)c1ccc2c(c1)OCCO2
O=S(=O)(c1ccc2c(c1)OCCO2)N1CCN(S(=O)(=O)c2cccc[n+]2[O-])CC1
Cc1cc2c(s1)c1cnn(Cc3ccc(F)cc3)c(=O)c1n2C
O=S(=O)(c1ccc2c(c1)OCO2)N1CCN(S(=O)(=O)c2c(F)cccc2F)CC1
CCCc1cc(F)c(S(=O)(=O)N2CCN(S(=O)(=O)c3ccc4c(c3)OCCO4)CC2)cc1F
O=S(=O)(c1cccc(C(F)(F)F)c1)N1CCN(S(=O)(=O)c2ccc3c(c2)OCCO3)CC1
Cc1cc2c(s1)c1cnn(Cc3cccc(F)c3)c(=O)c1n2C
O=S(=O)(NC1CCN(S(=O)(=O)c2ccc3c(c2)OCCO3)CC1)c1c(F)cccc1F
O=C(c1ccc2c(c1)OCCO2)N1CCN(S(=O)(=O)c2c(F)cccc2F)CC1
Cc1cc2c(s1)c1cnn(Cc3ccc(C)c(F)c3F)c(=O)c1n2C
O=S(=O)(c1ccc2c(c1)OCCCO2)N1CCN(S(=O)(=O)c2c(F)cccc2F)CC1
COc1ccc(S(=O)(=O)N2CCN(S(=O)(=O)c3ccc(OC)cc3)CC2)cc1
Cc1cc2c(s1)c1cnn(Cc3ccc(Cl)cc3)c(=O)c1n2C
CC(C)c1cc2c(s1)c1cnn(Cc3ccccc3F)c(=O)c1n2C
Cc1ccc(Cn2ncc3c4sc(C)cc4n(C)c3c2=O)cc1
CSc1cc2c(s1)c1cnn(Cc3ccccc3F)c(=O)c1n2C
Cc1cc2c(s1)c1cnn(Cc3ccc(-c4ccccc4)cc3)c(=O)c1n2C
O=S(=O)(c1ccc2ccccc2c1)N1CCN(S(=O)(=O)c2c(F)cccc2F)CC1
O=S(=O)(NC1CCN(S(=O)(=O)c2c(F)cccc2F)C1)c1ccc2c(c1)OCCO2 (stereo not given)
CCc1cc2c(s1)c1cnn(Cc3ccccc3F)c(=O)c1n2C
Cc1cc2c(s1)c1cnn(Cc3ccccc3F)c(=O)c1n2C(C)C
CCn1c2cc(C)sc2c2cnn(Cc3ccccc3F)c(=O)c21
Cc1cc2c(s1)c1cnn(Cc3cccc(Cl)c3)c(=O)c1n2C
C[C@@H]1CN(S(=O)(=O)c2ccc3c(c2)OCCO3)CCN1S(=O)(=O)c1c(F)cccc1F
Cc1cc2c(s1)c1c(C)nn(Cc3ccccc3F)c(=O)c1n2C
CC1(C)CCc2cc(S(=O)(=O)N3CCN(S(=O)(=O)c4c(F)cccc4F)CC3)ccc2O1
COC(=O)c1cc2c(s1)c1cnn(Cc3ccccc3F)c(=O)c1n2C
Cc1cc2c(s1)c1cnn(Cc3ccc(C(C)C)cc3)c(=O)c1n2C
Cc1cc2c(s1)c1cnn(-c3ccccc3)c(=O)c1n2C
COc1ccc(Cn2ncc3c4sc(C)cc4n(C)c3c2=O)cc1
CN1CCOc2ccc(S(=O)(=O)N3CCN(S(=O)(=O)c4c(F)cccc4F)CC3)cc21
Cn1c2cc(C#N)sc2c2cnn(Cc3ccccc3F)c(=O)c21
Cn1ccc2cc(S(=O)(=O)N3CCN(S(=O)(=O)c4c(F)cccc4F)CC3)ccc21
CCCCCn1ncc2c3sc(C)cc3n(C)c2c1=O
Cc1cc2c(s1)c1cnn(Cc3c(F)cccc3Cl)c(=O)c1n2C
O=S(=O)(c1ccc2c(c1)OCCO2)N1CCN(S(=O)(=O)c2ccc3c(c2)OCCO3)CC1
CC(=O)c1cc2c(s1)c1cnn(Cc3ccccc3F)c(=O)c1n2C
Cc1cc2c(s1)c1cnn(Cc3ccccc3Cl)c(=O)c1n2C
O=C(CN1C(=O)N/C(=C\c2cccn2-c2cccc(C(=O)O)c2)C1=O)Nc1ccccc1F
